In ChEMBL document CHEMBL1157539, “Thousands of chemical starting points for antimalarial lead identification” (Nature, 2010):

System: Plasmodium falciparum
Assay: GSK_TCMDC: Inhibition of Plasmodium falciparum Dd2 in whole red blood cells, using parasite LDH activity as an index of growth. Test compounds present at 2uM
Type: functional

SMILES	Inhibition
CC(C)(C)C(=O)Nc1ccc(N2CCN(C(c3ccccc3)c3ccccc3)CC2)c(Cl)c1	94%
COc1cc2ccccc2cc1CNCCCCCCNCc1cc2ccccc2cc1OC.CS(=O)(=O)O	24%
O=C(/C=C/c1ccc(Cl)c(Cl)c1)N1CCC(CCN2CCC(c3c[nH]c4ccncc34)CC2)CC1	70%
CC1CN(Cc2ccc(-c3cccc(-c4nc5cc(F)ccc5[nH]4)c3)cc2)CC(C)O1.O=C(O)C(F)(F)F (stereo not given)	20%
Cn1nc2ccc3ccccc3c2nc1=N.I	85%
CC[C@H]1CN(Cc2cccc(O)c2)CC[C@H]1CCCc1ccnc2ccc(O)cc12	98%
CCc1c(CCNCCCCCCNCCc2ccc(OC)c(OC)c2C)ccc(OC)c1OC.Cl	1%
CN1CC[C@@H](Oc2cc(CNC(=O)c3ccc(-c4ccc(Cl)cc4)s3)ccc2C(F)(F)F)C1.Cl	64%
CCN(CCCN1CCCC1)c1cc(C)nc(Nc2ccc(Cl)cc2)n1.O=C(O)C(=O)O	12%
COc1c(C2CCN(CCCCNC(=O)c3ccc(-c4ccc(Cl)cc4)c(OCC(N)=O)c3)CC2)ccc2c1CCCC2	11%
COc1ccc2ncc(F)c([C@H](O)CN3CCC(NCc4ccc5c(c4)OCCO5)CC3)c2c1.Cl	99%
Cc1ccccc1N1CCN(c2ccc(C(=O)NC3CC3)cn2)CC1.O=C(O)C(F)(F)F	96%
Cl.N=C(N)Nc1ccc(CCc2ccc(NC(=N)N)cc2)cc1	95%
CCn1c(-c2nonc2N)nc2c(-c3ccc(CO)o3)ncc(OCCCN)c21.O=C(O)C(F)(F)F	97%
CN(C)CCCOc1ccc(CNCC(C)(C)c2nc(-c3ccc(Cl)c(O)c3)c(-c3ccncc3)[nH]2)cc1.Cl	58%
C=CCOc1ccc2ccccc2c1CNCCCCCCNCc1c(OCC=C)ccc2ccccc12.CS(=O)(=O)O	98%
CN(C)CCCOc1ccc(CN2CC[C@H](NC(=O)c3ccc(Cl)c(Cl)c3)C2)cc1Br.O=C(O)C(F)(F)F	34%
Cc1cc(NC(=O)NCCN2CCC(NC(=O)c3ccc(C(F)(F)F)cc3)CC2)c2ccccc2n1.O=C(O)C(F)(F)F	75%
CCOC(=O)c1c(C)n(-c2ccccc2)c2ccc(OC(=O)c3ccc(S(=O)(=O)N(CC)CC)cc3)cc12	63%
COc1ccc2ncc(C#N)c(CCN3CCC(NCc4cnc5c(c4)OCCO5)CC3)c2n1.Cl	24%

SMILES	Inhibition
O=C(O)C(=O)O.Oc1c(CN2CCC(Cc3ccccc3)CC2)cc(Cl)c2cccnc12	94%
O=C(NCC1CC1)C1CCN(C(c2ccccc2)c2cc(F)cc(F)c2)CC1 (stereo not given)	95%
CCOc1ccccc1CCNCC1CCN(CC2CCCCC2)CC1.O=C(O)C(F)(F)F	59%
CCC(C)(C)C1CCc2nc(N)nc(N)c2C1.Cl (stereo not given)	97%
COc1cc(Cc2cnc(N)nc2N)cc(OCCCCC2SC(=O)NC2=O)c1OC (stereo not given)	0%
N#Cc1ccc(C(=O)NC2CCN(CCCCCNC(=O)/C=C/c3ccc(Cl)c(Cl)c3)CC2)cc1	1%
FC(F)(F)c1ccc2[nH]c(-c3ccc(-c4cccc(CNCc5ccccc5)c4)s3)nc2c1.O=C(O)C(F)(F)F	83%
c1cc(Nc2nccc(-c3cnn4ncccc34)n2)cc(-c2cnco2)c1	83%
O=C(O)C1CC(=O)N(c2ccc(Cl)cc2)C1 (stereo not given)	33%
Cc1c(C(=O)N2CCCC(C(F)(F)F)C2)sc2cccc(F)c12 (stereo not given)	89%
Cc1cnc(C(=O)Nc2cccc(-c3ccc(-c4nc5cc(C(F)(F)F)ccc5[nH]4)s3)c2)cn1	14%
Cc1ccc2nc(-c3ccc(/C=C/C(=O)NC4CCN(Cc5ccccc5)CC4)cc3)[nH]c2c1C	92%
c1ccc(Nc2nc(-c3ccccn3)cs2)nc1	93%
c1cncc(CN2CCCN(c3ccc4c(c3)CCN(Cc3ccc(-c5ncc[nH]5)cc3)CC4)CC2)c1	33%
NC(=O)c1cccc(C(=O)Nc2ccc(-c3cccc(-c4nc5cc(F)ccc5[nH]4)c3)cc2)c1	5%
CC(O)C1CCCCN1C(=O)c1cccc(-c2cccc(-c3nc4ccccc4[nH]3)c2)c1 (stereo not given)	76%
CCCCCOc1ccc(C(O)C(CCC(CN2CCCCCC2)C(O)c2ccc(OCCCCC)cc2)CN2CCCCCC2)cc1.Cl (stereo not given)	93%
COc1ccc(NC(=O)/C=C/c2ccccc2Cl)cc1OCCN1CCC(Cc2cc3ccccc3[nH]2)CC1.Cl	8%
COc1nc2c(N3CCN(CCNCc4ccc5c(n4)NC(=O)CO5)CC3)ccnc2cc1F.Cl	9%
O=C(NCCCN(Cc1ccc(F)cc1)c1ccccn1)C(c1cc2ccccc2o1)N1CCN(C(c2ccccc2)c2ccccc2)CC1 (stereo not given)	53%
